This is an account of results in PubChem BioAssay (NCI).

Molecules are shown by their SMILES. The panel holds about 83,000 compounds, 20% with a hit somewhere; the sample as a whole holds those more often.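 Cells were grown in 96-well plates and exposed to the test compound at a single concentration for 48 hours; results are reported as percent growth, with values below 10 considered active.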 Values without a mark were called inactive. Activity calls are given as the source filed them.

Test systems include NCI-H23 lung; NCI-H226 lung; NCI-H322M lung; HOP-62 NSCLC; NCI-H460 lung; HOP-92 NSCLC; NCI-H522 lung; A549/ATCC NSCLC; 786-0 renal; COLO 205 colon.
Holding throughout (assay): NCI-60 one-dose screen, 48 h (100 = growth as untreated, 0 = no growth, -100 = all killed)
Holding throughout (conditions): 10 µM unless noted

Regarding `COc1ccc(-c2ccc(-c3ccc(-c4ccc(C(=N)N)cc4)s3)s2)cc1OC`, the growth in the assay on NCI-H23 lung was 88.7%; with NCI-H226 lung it was 96.7%; with NCI-H322M lung it was 111%; in the assay with HOP-62 NSCLC, 86%; with NCI-H460 lung, 97.7%; with HOP-92 NSCLC it was 33.1%. Moreover, the growth in the assay on NCI-H522 lung was 99.9%; in the assay with A549/ATCC NSCLC, 43.1%; with 786-0 renal, 93%; in the assay on COLO 205 colon it was -14.7% (active).
In the case of `Cn1ccc(Nc2nccc(Oc3ccc(C(=O)Nc4cccc(F)c4)c(Cl)c3)n2)c1`, the growth in the assay with NCI-H23 lung is 67.3%; in the assay on NCI-H226 lung, 68%; in the assay with NCI-H322M lung it was 48.4%; in the assay with HOP-62 NSCLC, 100%; in the assay with NCI-H460 lung, 106%; in the assay on HOP-92 NSCLC it was 76.4%. For the same compound, the growth in the assay on NCI-H522 lung is 43.1%; in the assay on A549/ATCC NSCLC, 97.2%; in the assay on 786-0 renal it was 79.8%; with COLO 205 colon it was 105%.
As to `COc1ccccc1CNCCCN1C(=O)c2ccc3c4c(ccc(c24)C1=O)C(=O)N(CCCNCCCCNCCCN)C3=O`, the growth in the assay with NCI-H23 lung is 1.96% (active); in the assay on NCI-H226 lung, -59.9% (active); in the assay with NCI-H322M lung, -4.96% (active); in the assay on HOP-62 NSCLC it was -55.2% (active); with NCI-H460 lung, -30.2% (active); with HOP-92 NSCLC, 5.16% (active). The growth in the assay with NCI-H522 lung is -41.7% (active); in the assay with A549/ATCC NSCLC, -48.2% (active); with 786-0 renal, 3.83% (active); with COLO 205 colon it was -78.9% (active).
Turning to `COc1ccc(N2CCN(Cc3cc(C(=O)/C=C/c4c[nH]c5ccccc45)ccc3O)CC2)cc1`, the growth in the assay on NCI-H23 lung was 102%; with NCI-H226 lung, 100%; with NCI-H322M lung it was 100%; in the assay on HOP-62 NSCLC it was 89%; in the assay on NCI-H460 lung it was 106%; in the assay on HOP-92 NSCLC, 89.9%. Also, the growth with NCI-H522 lung is 95.2%; in the assay on A549/ATCC NSCLC it was 102%; in the assay with 786-0 renal, 105%; in the assay with COLO 205 colon it was 107%.
In the case of `CC(=O)OC[C@]12CC[C@H]3[C@@H](C[C@H]4O[C@]45CC=CC(=O)[C@]35C)[C@]1(O)CC[C@@]2(O)[C@@](C)(O)C1CC(C)=C(C)C(=O)O1` (stereo not given in full), the growth is -32.9% (active) in the assay with NCI-H23 lung; -28.5% (active) with NCI-H226 lung; -54.2% (active) with NCI-H322M lung; -34% (active) with HOP-62 NSCLC; -51.3% (active) with NCI-H460 lung; -34.6% (active) in the assay with HOP-92 NSCLC. Besides, the growth in the assay with NCI-H522 lung is -54.1% (active); in the assay on A549/ATCC NSCLC it was 6.23% (active); in the assay with 786-0 renal, -19.6% (active); in the assay with COLO 205 colon, -35.7% (active).
On to `Cn1ncc2c(Sc3ccc(Cl)cc3)ncnc21`, for which the growth was 93.6% with NCI-H23 lung; 108% in the assay with NCI-H226 lung; 86.5% in the assay on NCI-H322M lung; 111% in the assay with HOP-62 NSCLC; 92.9% in the assay on NCI-H460 lung; 25.8% in the assay on HOP-92 NSCLC. Also, the growth in the assay on NCI-H522 lung is 21.4%; in the assay with A549/ATCC NSCLC it was 93.1%; in the assay with 786-0 renal, 98.8%; in the assay with COLO 205 colon, 90.8%.
Take `CCN(CC)CCOc1ccc(Cl)c(C)c1`: the growth is 91.6% in the assay with NCI-H23 lung; 104% with NCI-H226 lung; 103% in the assay on NCI-H322M lung; 104% with HOP-62 NSCLC; 106% in the assay on NCI-H460 lung; 85.7% in the assay on HOP-92 NSCLC. Also, the growth in the assay on NCI-H522 lung was 92.4%; in the assay with A549/ATCC NSCLC, 96.5%; in the assay with 786-0 renal, 99.6%; with COLO 205 colon, 103%.
`COc1cc(/C=C/C(=O)c2c(C)nc3ccccc3c2C)ccc1OCCCCOc1cc2c(cc1OC)C(=O)N1CCC[C@H]1C=N2`: the growth in the assay with NCI-H23 lung is -34.9% (active); in the assay with NCI-H226 lung, -80.9% (active); with NCI-H322M lung, -62.7% (active); with HOP-62 NSCLC it was -49% (active); in the assay on NCI-H460 lung, -93.3% (active); with HOP-92 NSCLC it was -49.1% (active). The growth in the assay on NCI-H522 lung was -32.2% (active); with A549/ATCC NSCLC it was -52.6% (active); with 786-0 renal it was -88.1% (active); in the assay with COLO 205 colon it was -100% (active).
Consider `Fc1ccc(CNCCNc2ncnc3c2cnn3-c2ccccc2)cc1`, for which the growth is 103% with NCI-H23 lung; 102% with NCI-H226 lung; 100% in the assay with NCI-H322M lung; 90.4% with HOP-62 NSCLC; 104% with NCI-H460 lung; 61.8% in the assay with HOP-92 NSCLC. Besides, the growth was 99.9% with NCI-H522 lung, 91.7% with A549/ATCC NSCLC, 83.5% in the assay on 786-0 renal and 89.6% in the assay on COLO 205 colon.
With `O=c1[nH]c(NCc2ccccc2)nc2nc(Nc3ccc(NC(=S)Nc4ccccc4)cc3)nc(-c3ccc(O)cc3O)c12`, the growth in the assay on NCI-H23 lung is 99.4%; in the assay on NCI-H226 lung, 89.6%; in the assay on NCI-H322M lung it was 140%; in the assay on HOP-62 NSCLC, 105%; in the assay with NCI-H460 lung it was 109%; with HOP-92 NSCLC, 89.5%. For the same compound, the growth in the assay with NCI-H522 lung is 54.2%; in the assay with A549/ATCC NSCLC, 41.6%; in the assay with 786-0 renal, 104%; with COLO 205 colon, 110%.
On to `COc1ccc(Nc2nn3c(-c4ccccc4)cc(-c4ccccc4)nc3c2C(N)=O)c(OC)c1`, for which the growth in the assay on NCI-H23 lung was 33.5%; in the assay on NCI-H226 lung it was 46.4%; in the assay with NCI-H322M lung it was 61.4%; with HOP-62 NSCLC, 47.3%; with NCI-H460 lung it was 20.3%; in the assay on HOP-92 NSCLC, 70.9%. Besides, the growth is 34.8% in the assay with NCI-H522 lung, 24% in the assay on A549/ATCC NSCLC, 67.6% in the assay with 786-0 renal and 53.2% in the assay on COLO 205 colon.
Turning to `O=C(Nc1ccncc1)C(=O)c1cn(S(=O)(=O)c2ccc(Br)cc2)c2ccccc12`, the growth is 46.9% in the assay on NCI-H23 lung; 77.8% with NCI-H226 lung; 97.1% in the assay with NCI-H322M lung; 44.7% with HOP-62 NSCLC; 68.4% with NCI-H460 lung; 48.6% in the assay with HOP-92 NSCLC. Further, the growth with NCI-H522 lung is 18.3%; in the assay with A549/ATCC NSCLC, 75.6%; with 786-0 renal, 54.9%; in the assay with COLO 205 colon, 103%.
In the case of `COc1ccc(-c2nc(/C=C3/C(=O)Nc4ccc(F)cc43)c3ccccn23)cc1`, the growth is 97.8% with NCI-H23 lung; 114% in the assay on NCI-H226 lung; 126% in the assay on NCI-H322M lung; 108% in the assay with HOP-62 NSCLC; 94.8% in the assay with NCI-H460 lung; 92.3% in the assay on HOP-92 NSCLC. In addition, the growth was 104% in the assay with NCI-H522 lung, 99.4% in the assay with A549/ATCC NSCLC, 98.8% in the assay on 786-0 renal and 97.3% in the assay on COLO 205 colon.
In the case of `COc1ccc(C(=O)N2NC(=O)/C(=C/c3ccccc3F)N=C2c2ccccc2)cc1`, the growth in the assay with NCI-H23 lung was 93.5%; with NCI-H226 lung it was 104%; with NCI-H322M lung, 110%; in the assay on HOP-62 NSCLC, 108%; with NCI-H460 lung, 106%; in the assay on HOP-92 NSCLC, 96.8%. For the same compound, the growth in the assay on NCI-H522 lung was 102%; in the assay with A549/ATCC NSCLC, 96.2%; in the assay with 786-0 renal, 102%; with COLO 205 colon, 122%.
